From PubChem BioAssay
For some of these results: Results with a measured potency or affinity are listed apart. Active and inactive are the calls of the source.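 The calls were made as follows, unless noted: active = primary screen inhibitor hit that blocks the TRPC4 channel at some tested dose, yielding a dose curve; inactive = the rest.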

Key:
[1] = tested on: TRPC4 beta (transient receptor potential cation channel C4), mouse; test: activators of mouse TRPC4 channel, confirmation, cell-based, Fluo4 calcium, HEK293 TRPC4beta/mu-opioid, duplicates, 10 µM (AID 2426;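 active = fluorescence ratio normalized to control raised more than 50% in primary screen plus both repeat runs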); settings: Fluo4 calcium fluorescence, at 10 µM; hits give high values
[2] = tested on: transient receptor potential cation channel C4 beta (TRPC4), mouse; test: activators of mouse TRPC4 channel, confirmation, cell-based, second round, Fluo4, HEK293 TRPC4beta/mu-opioid, 1 µM (AID 2461;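 active = primary screen active and over 50% activation in each of two duplicate runs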); settings: Fluo4 calcium fluorescence, at 1 µM; hits give high values
[3] = tested on: TRPC4 (transient receptor potential cation channel C4 beta), mouse; test: positive allosteric modulators of mouse TRPC4, confirmation, cell-based, second round, Fluo-4, HEK293 TRPC4beta/mu-opioid, 1 µM (AID 2554;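 active = primary screen hit whose fluorescence ratio, in both repeats, exceeds the weak agonist control mean by 3 SD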); settings: DAMGO EC20, Fluo-4 calcium flux, at 1 µM; hits give high values
[4] = tested on: TRPC4 beta (transient receptor potential cation channel C4), mouse; test: positive allosteric modulators of mouse TRPC4, confirmation, cell-based, Fluo-4, HEK293 TRPC4beta/mu-opioid (AID 2555;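 active = primary screen hit whose calcium fluorescence ratio, in both repeats, exceeds the weak agonist control mean by 3 SD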); settings: DAMGO EC20, Fluo-4 calcium flux, at 10 µM; hits give high values
[5] = target: Short transient receptor potential channel 4 (Mus musculus) (UniProt Q9QUQ5); test: inhibitors of mouse TRPC4 channel, confirmation, cell-based, Fluo4, HEK293 TRPC4beta/mu-opioid (AID 2636;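 active = calcium signal cut by more than 3 SD below the full-agonist control yet still positive, in both repeats and the earlier primary screen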); settings: DAMGO, Fluo4 calcium flux, at 10 µM; hits give high values
Short transient receptor potential channel 4 (Mus musculus), sequence (Q9QUQ5 whole entry, looked up): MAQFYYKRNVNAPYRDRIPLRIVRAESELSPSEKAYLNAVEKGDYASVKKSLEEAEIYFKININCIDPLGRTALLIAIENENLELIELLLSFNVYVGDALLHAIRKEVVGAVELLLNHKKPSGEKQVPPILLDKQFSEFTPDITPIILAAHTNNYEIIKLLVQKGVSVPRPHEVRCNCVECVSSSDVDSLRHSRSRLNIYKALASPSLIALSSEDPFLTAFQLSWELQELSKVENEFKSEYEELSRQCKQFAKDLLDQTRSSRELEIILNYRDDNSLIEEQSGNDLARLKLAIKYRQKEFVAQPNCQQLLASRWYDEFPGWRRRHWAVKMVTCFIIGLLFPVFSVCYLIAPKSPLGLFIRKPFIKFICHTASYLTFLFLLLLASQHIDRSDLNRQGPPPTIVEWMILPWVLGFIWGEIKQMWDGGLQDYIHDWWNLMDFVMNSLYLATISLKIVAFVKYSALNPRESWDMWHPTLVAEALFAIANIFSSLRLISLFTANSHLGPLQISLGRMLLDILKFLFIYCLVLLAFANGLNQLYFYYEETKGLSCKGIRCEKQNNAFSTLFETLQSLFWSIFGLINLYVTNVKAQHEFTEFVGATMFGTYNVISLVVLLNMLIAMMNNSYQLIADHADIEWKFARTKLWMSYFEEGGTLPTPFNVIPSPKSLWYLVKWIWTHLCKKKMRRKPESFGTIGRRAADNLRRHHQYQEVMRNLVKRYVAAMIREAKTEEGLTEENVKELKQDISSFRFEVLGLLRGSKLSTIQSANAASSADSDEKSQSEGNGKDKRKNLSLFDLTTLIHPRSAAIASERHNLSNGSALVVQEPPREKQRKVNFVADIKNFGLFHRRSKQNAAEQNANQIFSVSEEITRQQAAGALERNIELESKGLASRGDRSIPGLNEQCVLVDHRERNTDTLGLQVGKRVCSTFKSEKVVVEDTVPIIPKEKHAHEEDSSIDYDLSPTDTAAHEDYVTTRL

[6] = target: Short transient receptor potential channel 4 (Mus musculus) (UniProt Q9QUQ5); test: inhibitors of mouse TRPC4 channel, confirmation, cell-based, second round, Fluo4, HEK293 TRPC4beta/mu-opioid, 1 µM (AID 2637;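 active = calcium signal ratio cut to more than 3 SD under the fully stimulated control mean yet still positive, in both repeats and the primary screen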); settings: Fluo4 calcium flux, DAMGO, at 1 µM; hits give high values
[7] = target: Short transient receptor potential channel 4 (Mus musculus) (UniProt Q9QUQ5); test: mouse TRPC4 channel activators, dose response, cell-based, HEK293 TRPC4/mu-opioid, Fluo-4 calcium (AID 434937;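 active = primary screen activator hit with a dose response curve and TRPC4 channel activation at any tested dose; inactive = no activation, no dose response, or not a primary hit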)
[8] = target: Short transient receptor potential channel 4 (Mus musculus) (UniProt Q9QUQ5); test: TRPC4 positive allosteric modulators, dose response, cell-based, HEK293 TRPC4/mu-opioid, Fluo-4 calcium, EC20 DAMGO (AID 434941;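 active = earlier screen potentiator hit that boosts the TRPC4 ion channel at some dose, with a dose response; inactive = no potentiation, no dose response, or not a prior hit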;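 also: calcium entry triggered by an EC20 dose of DAMGO at the co-expressed mu-opioid receptor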)
[9] = target: Short transient receptor potential channel 4 (Mus musculus) (UniProt Q9QUQ5); test: mouse TRPC4 channel inhibitors, dose response, cell-based, HEK293 TRPC4/mu-opioid, Fluo-4 calcium (AID 434942)
[10] = target: Short transient receptor potential channel 6 (Mus musculus) (UniProt Q61143); test: inhibition of mouse TRPC6 channel, confirmation, selectivity assay for TRPC4 inhibitor project, cell-based, HEK293, membrane potential dye, duplicate (AID 434948;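 active = active in primary screen and both duplicates, each dropping signal beyond three positive-control SD with fluorescence still positive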); settings: HEK293 TRPC6, membrane potential dye fluorescence, at 10 µM, stimulated with maximal-effect acetylcholine; hits give high values
Short transient receptor potential channel 6 (Mus musculus), sequence (Q61143 whole entry, looked up): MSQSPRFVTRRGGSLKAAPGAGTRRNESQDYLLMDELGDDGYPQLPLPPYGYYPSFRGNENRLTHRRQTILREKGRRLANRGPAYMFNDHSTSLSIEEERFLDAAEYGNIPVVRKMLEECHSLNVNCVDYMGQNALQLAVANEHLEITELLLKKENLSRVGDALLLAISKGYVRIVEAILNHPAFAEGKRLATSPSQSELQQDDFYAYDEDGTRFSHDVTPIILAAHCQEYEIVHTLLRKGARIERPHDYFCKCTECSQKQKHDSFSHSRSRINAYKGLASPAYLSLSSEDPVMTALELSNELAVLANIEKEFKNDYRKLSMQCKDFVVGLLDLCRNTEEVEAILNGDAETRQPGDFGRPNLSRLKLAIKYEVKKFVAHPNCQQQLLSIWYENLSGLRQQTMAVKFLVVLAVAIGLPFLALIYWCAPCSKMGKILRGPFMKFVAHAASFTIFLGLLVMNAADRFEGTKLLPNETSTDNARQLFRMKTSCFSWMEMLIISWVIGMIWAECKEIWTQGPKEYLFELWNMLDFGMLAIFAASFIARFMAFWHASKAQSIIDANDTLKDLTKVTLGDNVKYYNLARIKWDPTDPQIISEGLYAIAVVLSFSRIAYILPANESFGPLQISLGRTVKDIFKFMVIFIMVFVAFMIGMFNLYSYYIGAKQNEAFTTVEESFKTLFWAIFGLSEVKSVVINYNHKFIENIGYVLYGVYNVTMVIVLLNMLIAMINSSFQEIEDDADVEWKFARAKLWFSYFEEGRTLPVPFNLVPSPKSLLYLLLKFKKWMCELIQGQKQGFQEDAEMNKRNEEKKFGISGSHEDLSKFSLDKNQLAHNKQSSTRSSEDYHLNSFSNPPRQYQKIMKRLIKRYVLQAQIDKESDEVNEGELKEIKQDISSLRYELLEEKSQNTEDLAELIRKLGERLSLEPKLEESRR

[11] = target: Short transient receptor potential channel 6 (Mus musculus) (UniProt Q61143); test: activation of mouse TRPC6 channel, confirmation, selectivity assay for TRPC4 activator project, cell-based, HEK293, membrane potential dye, duplicate (AID 434950;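 active = membrane potential signal rise above negative control mean plus 3 SD in both duplicates, also active in the earlier TRPC4 screen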); settings: HEK293 TRPC6, membrane potential fluorescence, at 10 µM; hits give high values
[12] = target: Short transient receptor potential channel 6 (Mus musculus) (UniProt Q61143); test: TRPC6 potentiation by TRPC4 potentiator hits, confirmation, selectivity assay for TRPC4 potentiator project, HEK293 cells, membrane potential dye, duplicate (AID 434952;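 active = compound raising the membrane signal above positive-control mean plus 3 SD in both repeats, and a primary screen hit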); settings: HEK293 TRPC6, membrane potential dye fluorescence, at 10 µM, maximal acetylcholine added after compound; hits give high values
[13] = target: Short transient receptor potential channel 4 (Mus musculus) (UniProt Q9QUQ5); test: calcium flux activators in TRPC4/5HT1a cells, counter-screen for TRPC4 activator project, cell-based, second counter screen, HEK293 TRPC4/5HT1a, Fluo-4 (AID 434977;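 active = calcium signal rise above buffer-control mean plus 5 SD in both duplicates, and also a hit in the primary screen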); settings: Fluo-4 calcium flux, at 10 µM; hits give high values
[14] = calcium flux inhibitors in TRPC4/5HT1a cells, confirmation, counter-screen for TRPC4 inhibitor project, cell-based, second counter screen, HEK293 TRPC4/5HT1a, Fluo-4 (AID 434978;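 active = primary screen active whose calcium signal fell more than 3 SD beyond the full-serotonin control mean in both duplicate plates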;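 also: serotonin given first at submaximal then at maximal dose after compound preincubation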); settings: Fluo-4 calcium flux, at 10 µM, serotonin added to trigger calcium flux; hits give high values
[15] = tested on: TRPC4 (mouse), co-expressed with 5HT1a in HEK293; test: calcium flux potentiators in TRPC4/5HT1a cells, confirmation, counter-screen for TRPC4 potentiator project, cell-based, second counter screen, HEK293 TRPC4/5HT1a, Fluo-4 (AID 434979;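 active = signal rise over 3 SD above mean of control wells given weak agonist, in both repeats and first screen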); settings: Fluo-4 calcium flux, at 10 µM, serotonin added at its EC20 dose; hits give high values
[16] = calcium flux activation in mu-opioid HEK293 cells, confirmation, counter-screen for TRPC4 activator project, cell-based, HEK293 mu-opioid receptor line (AID 449723;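 active = hit in primary screen, with calcium signal over 5 SD above buffer well mean in both duplicates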;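 also: counter screen cells carry the mu-opioid receptor alone and lack TRPC4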); settings: Fluo-4 calcium fluorescence, at 10 µM; hits give high values
[17] = calcium flux enhancement in mu-opioid HEK293 cells, confirmation, counter-screen for TRPC4 allosteric potentiator project, cell-based, HEK293 mu-opioid receptor line (AID 449724;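 active = calcium signal rise more than 3 SD above the low-dose agonist control mean, in both duplicate plates and the primary screen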); settings: Fluo-4 calcium flux, at 10 µM, compound added before EC20 DAMGO stimulus; hits give high values

Measured: potentiation

CCOc1ccc(Nc2nc(Cc3nnc(SCC(=O)c4ccc(C)cc4)o3)cs2)cc1
active: [15] 8.2%
inactive: all other assays above

O=C(OCCCCN1C(=O)c2ccccc2C1=O)c1ccc(S(=O)(=O)N2CCCC2)cc1
inactive: all assays above

CCCn1c(=O)c2sccc2n2c(CCCC(=O)NC3CCN(Cc4ccccc4)CC3)nnc12
active: [4] 7% | [15] 7.99%
inactive: all other assays above

CCCn1c(=O)c(C(=O)NCC2CCCO2)c(O)c2ccccc21 (stereo unspecified)
active: [3] 16% | [4] 11% | [15] 7.45%
inactive: all other assays above

Cc1ccc(Cl)c(OCCN2CCCC(C)C2)c1 (stereo unspecified)
active: [3] 25% | [15] 7.06%
inactive: all other assays above

CN(C)C(CNC(=O)c1ccc(S(=O)(=O)NCc2ccco2)cc1)c1ccccc1 (stereo unspecified)
inactive: all assays above

COc1ccccc1N1CCN(c2ncc(C(=O)N3CCN(c4cccc(Cl)c4)CC3)c3ccccc23)CC1
active: [15] 13.4%
inactive: all other assays above

COc1cc(CNC2CCCCCCC2)cc(Br)c1OCC#N
inactive: all assays above
